CFTR F508del cor: correctors of CFTR F508del function in bronchial epithelial cells; activity (quench increase), % at 7.58 µM; CFBE cells, YFP halide quenching; stimulated with forskolin plus potentiator P3; % fluorescence drop versus neutral controls; hit rate 0.36% among 350,000;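 active means mean added fluorescence quench of at least 8% versus neutral control, with both replicates also reaching 8%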;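 further: cells transiently co-express mutant CFTR-F508del with the halide-sensitive YFP; corrector assay measuring rescue of mutant channel to the surface after 24 h compound exposure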
GSIS activator: GLuc luminescence reporter in INS-1E cells, primary screen for activators of glucose-dependent secretion of insulin; hit rate 0.61% among 370,000; INS-1E GLuc reporter insulin secretion, 2-3 h; activation, % at 16.6 µM;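 active means lowest replicate activation of at least 40%, so every replicate reaches that level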
MITF act: MITF TRPM1 promoter activation in melanoma cells. hit rate 0.75% among 300,000. SK-MEL-5 TRPM1-promoter luciferase, 24 h; % of positive control, neutral wells = 0. activation, % at 12.5 µM;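 active means mean activation of at least 80% with every replicate also reaching 80%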
Env fusion inh: inhibitors of HIV Env-mediated cell fusion | hit rate 1.1% among 360,000 | inhibition, % at 12.3 µM | HeLa-JRFL Env/CEM21 cell fusion, luciferase;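 active means mean replicate inhibition score of at least 50 and every replicate individually at or above 50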
Wnt act: Wnt/beta-catenin pathway activation | Wnt/beta-catenin reporter cell assay, activator, plate reader | hit rate 1.2% among 300,000 | AID 743398 | activation, % at 9.35 µM; in the data active means activation above about 30%, passing the limit was not always enough
Large screens that a line does not name were inactive; ! = a repeat was not active; [ ] = dose if it differs, or a comment. Compounds with a hit are over-represented: about 2.7% of the library has one in this group of screens.

OCC1OC(n2ccc3c(NO)ncnc32)C(O)C1O (stereo not given)	Env fusion inh 90.7
C/C(=N/NC(=O)c1ccc(Br)o1)c1ccncc1	GSIS activator 67 (no result: CFTR F508del cor)
COc1ccccc1CNC(=O)C[C@H]1C=C[C@@H](NC(=O)CN(C)C)[C@H](CO)O1	none (no result: MITF act, Env fusion inh, Wnt act)
COc1ccc(C(=O)NCCc2c[nH]c3ccccc23)cc1S(=O)(=O)N1CCCCC1C (stereo not given)	none
CC(=O)N/C(=C\c1ccccc1)C(=O)OCC(=O)NC(C)C12CC3CC(CC(C3)C1)C2 (stereo not given)	Env fusion inh 106.3 (no result: CFTR F508del cor)
C=CCSc1nncn1/N=C/c1ccc(OC)cc1	MITF act 92 (no result: CFTR F508del cor, GSIS activator)
O=C(NCC[C@H]1CC[C@H](NS(=O)(=O)c2ccc(F)cc2)[C@@H](CO)O1)Nc1ccc(Cl)cc1	none (no result: MITF act, Wnt act)
CNc1nc(NCCOc2ccccc2Cl)c2sccc2n1	none (no result: MITF act)
CC(C)NC(=O)N1[C@H](CO)[C@@H]2c3ccccc3N(C(=O)c3ccc(F)cc3)C[C@@H]21	none (no result: MITF act, Env fusion inh, Wnt act)
CC(C)CN(C(=O)COC(=O)c1cccc2ccccc12)c1c(N)n(Cc2ccccc2)c(=O)[nH]c1=O	none (no result: Env fusion inh)
CCOC(=O)C1CCCc2c1[nH]c1ccc(Cl)cc21 (stereo not given)	none
N#C[C@H]1[C@@H](c2ccccc2)[C@H](CO)N1C(=O)c1ccc2c(c1)OCO2	none (no result: MITF act, Env fusion inh, Wnt act)
O=C(Nc1ccccc1F)Nc1ccc([N+](=O)[O-])cc1Cl	Wnt act 42.8 (no result: CFTR F508del cor)
COc1ccc(C(=O)Oc2ccc(/C=N/NC(=O)Cc3ccc([N+](=O)[O-])cc3)cc2)cc1	GSIS activator 46 (no result: CFTR F508del cor)
CCC(=O)Nc1ccc2c(c1)C(=O)N(C)C[C@@H](OC)[C@@H](C)CN(C(=O)CN(C)C)[C@H](C)CO2	none (no result: MITF act, Env fusion inh, Wnt act)
CCOC(=O)c1ccc2nc(NC(=O)C(C)C)sc2c1	Wnt act inconclusive (no result: GSIS activator, MITF act)
CC(C)C#Cc1cnc2c(c1)C(=O)N([C@H](C)CO)C[C@@H](C)[C@H](CN(C)C(=O)Cc1ccncc1)O2	none (no result: MITF act, Wnt act)
COc1ccc(-c2nnc(N(C)C(=O)c3ccco3)s2)cc1OC	none
Cc1ccc(-c2cc(-c3ccccc3)no2)c(O)c1	none (no result: CFTR F508del cor, Wnt act)
COc1ccccc1Nc1c2ccccc2nc2ccccc12	Env fusion inh 57
O=C(NCCC1CCCCN1S(=O)(=O)c1ccc(F)cc1)C(=O)NCc1cccnc1 (stereo not given)	GSIS activator 49.7 (no result: Env fusion inh)
COc1ccc(CNC(=O)N(C)C[C@H]2OCc3ccccc3-c3ccccc3C(=O)N([C@@H](C)CO)C[C@@H]2C)cc1	none (no result: CFTR F508del cor, MITF act, Env fusion inh, Wnt act)
O=C(Cn1cnc2ccccc21)N/N=C/C(Br)=C/c1ccccc1	Wnt act 36.8 (no result: CFTR F508del cor, Env fusion inh)
S=C(Nc1ccccc1Cl)N1CCCC1	none
CCCNC(=O)N1CC2(CN(C(=O)Cc3cccnc3)C2)c2c([nH]c3cc(OC)ccc23)[C@H]1CO	none (no result: MITF act, Env fusion inh, Wnt act)
CNC[C@H]1Oc2ccccc2C(=O)N(C)C[C@@H]1C	none (no result: CFTR F508del cor, MITF act, Env fusion inh, Wnt act)
CCOC(=O)c1cccc(NC(=O)c2cc3ccccc3o2)c1	none (no result: MITF act)
Oc1ccc(CNc2ccccc2F)c2cccnc12	Env fusion inh 114.0!
CCOc1cccc(C(=O)Nc2ccc3c(c2)OCCO3)c1	Wnt act 41.8 (no result: MITF act)
Cc1cc2nc(-c3ccccc3O)[nH]c2cc1C	GSIS activator 40.1
CO[C@@H]1CN(C)C(=O)c2cc(NC(=O)c3cc(C)on3)ccc2OC[C@H](C)N(C(=O)C2CC2)C[C@H]1C	none (no result: MITF act, Env fusion inh, Wnt act)
CC1Cc2ccccc2N1C(=O)CSc1nc2c(c(=O)n(C)c(=O)n2C)n1Cc1ccccc1 (stereo not given)	Env fusion inh 55.6 (no result: CFTR F508del cor, GSIS activator, Wnt act)
O=C1[C@H]2[C@@H](c3ccc(F)cc3)N3C(=O)N(c4cccc(Cl)c4)C(=O)[C@@]3(Cc3ccc(Cl)cc3)[C@H]2C(=O)N1C1CCCCC1	Env fusion inh 99
CC(C)=C1C2CCC1C(C(=O)NCc1ccccc1)C2C(=O)O (stereo not given)	Env fusion inh 67 (no result: CFTR F508del cor, GSIS activator, Wnt act)
COc1cc(/C=C2\SC(N)=NC2=O)cc(OC)c1	Env fusion inh 59
COC(=O)C1=C(C)N(C)C(=NCc2cccc(C(F)(F)F)c2)NC1c1ccc(C(F)(F)F)cc1 (stereo not given)	GSIS activator 45.2 (no result: MITF act)
Cc1ccc(S(=O)(=O)N(C)C[C@@H]2Oc3ccc(NC(=O)Cc4cn(C)c5ccccc45)cc3CC(=O)N([C@H](C)CO)C[C@@H]2C)cc1	Env fusion inh 73.7[16.7 µM] (no result: MITF act, Wnt act)
C[C@@H]1CN([C@@H](C)CO)C(=O)c2cc(C#CC3CCCC3)cnc2O[C@@H]1CN(C)C(=O)Cc1ccccn1	none (no result: MITF act, Wnt act)
C[C@@H]1CCCCO[C@H](CN(C)Cc2ccc(C(F)(F)F)cc2)[C@H](C)CN([C@H](C)CO)C(=O)c2cc(NC(=O)Cc3ccccc3)ccc2O1	Env fusion inh 57[16.7 µM] (no result: MITF act, Wnt act)
COc1ccc(C(C(=O)NC2CCCCC2)N(C(=O)CCl)c2ccc(C)cc2)cc1 (stereo not given)	Env fusion inh 56 (no result: CFTR F508del cor, GSIS activator)
Cc1cc(C)c(-c2csc(NC(=O)/C=C/c3cccs3)n2)c(C)c1	Env fusion inh 62.5 (no result: CFTR F508del cor)
CCOC(=O)c1c(-c2ccccc2)csc1NC(=O)CCN1C(=O)c2ccccc2C1=O	none (no result: Wnt act)
COc1ccc(NC(=O)C2Cc3c(-c4ccccc4Oc4ccccc4)ccnc3O2)cn1 (stereo not given)	none (no result: MITF act)
COc1cccc(-c2cc3onc(-c4ccccc4)c3c(=O)n2C)c1	Wnt act 38.3
Cc1noc(C)c1S(=O)(=O)N(C)C[C@H]1OCCCC[C@@H](C)Oc2ccc(NC(=O)Nc3ccc4c(c3)OCO4)cc2C(=O)N([C@@H](C)CO)C[C@H]1C	none (no result: MITF act, Wnt act)
O=C(NCc1ccco1)c1ccc(Cn2c(=O)c3ccccc3n(Cc3cccc(F)c3)c2=O)cc1	Env fusion inh 85 (no result: CFTR F508del cor, GSIS activator, MITF act, Wnt act)
C[C@@H]1CN([C@@H](C)CO)C(=O)c2cc(NC(=O)Nc3ccc(F)cc3)ccc2O[C@@H](C)CCCCO[C@@H]1CN(C)C(=O)C1CCCCC1	none (no result: MITF act, Wnt act)
CCC(=O)N(C)C[C@@H]1Oc2cc(C#Cc3ccccc3)ccc2S(=O)(=O)N([C@@H](C)CO)C[C@H]1C	Env fusion inh 59[16.7 µM] (no result: MITF act, Wnt act)
CCOC(=O)C1=C(C)N=c2s/c(=C/c3ccc(OCC(=O)O)c(OC)c3)c(=O)n2C1c1ccc(Cl)cc1 (stereo not given)	none (no result: MITF act)
CC(C)CCN1CCC(CN2C(=S)NC[C@@H]2Cc2ccccc2)CC1	none (no result: Env fusion inh)
C[C@@H]1CN([C@H](C)CO)S(=O)(=O)c2ccc(C3=CCCC3)cc2O[C@H]1CN(C)Cc1ccccn1	none (no result: MITF act, Env fusion inh, Wnt act)
Cc1onc(-c2ccccc2)c1C(=O)Nc1ncc([N+](=O)[O-])s1	Env fusion inh 72
Cc1ccc2c(c1)C(=C(C#N)C#N)CCN2	Env fusion inh 76.1
Cc1cc(C)cc(NC(=O)C2CCCN(c3ncccn3)C2)c1 (stereo not given)	none

Screening data (PubChem BioAssay)
